Inconclusive results are not listed. Active and inactive are the calls of the source. Unless noted, calls follow the shape of the dose curve; as a rule, active = well fitted curve in either direction with a large enough effect (not every such curve was filed as active); inconclusive = small, poorly fitted or top-dose-only effect, or another doubt; inactive = flat fitted curve, though single readings scatter.
How the values were obtained:
[1] = AP1 Signaling Pathway (AID 357); also: % is scaled to controls: 0 for no effect and ±100 for the full control effect
Outline: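 AP-1-bla ME-180 cells with beta-lactamase reporter under AP-1 response element, stimulated with EC50 EGF; compounds titrated, 5 hours at 37 degrees Celsius. CCF4 read at 460/530 nm ratio; positive and negative modulators judged by AC50.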

[2] = biological target: Cytochrome P450 1A2 (Homo sapiens) (UniProt P05177); test: p450-cyp1a2 (AID 410; calls by dose curve; also: potency is read from the fitted curve at half-maximal effect;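 as to activity change, negative = inhibition: -100% = full effect of reference inhibitor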)
Outline: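 Inhibition was calculated relative to 57 uM furafylline (full inhibition). The reaction used human CYP1A2 at 20nM with Luciferin-ME at its Km, 100uM, driven by an NADPH-regenerating system for 60 min at room temperature.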

[3] = NFAT Signaling Pathway (AID 444); conditions: Jurkat NFAT-bla M1, carbachol, beta-lactamase ratio, 5 h; at 7.69 µM (top of the series);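 also: carbachol stimulus at about its EC50 of 1 µM final; % is scaled to controls: 0 for no effect and ±100 for the full control effect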
Outline: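 Read-out: CCF4 FRET ratio (460 nm/530 nm) after 1 h RT dye loading, used for %activity and AC50 from titration series. Cells: Jurkat NFAT-β-lactamase/M1 line, treated with compound plus 1 uM carbachol for 5 h, 37 °C.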

[4] = Stat Signaling Pathway (AID 446);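 also: ME-180 cervical cancer cells given 40 pM IL-6 alongside compound; SIE-controlled beta-lactamase reporter measured as 460/530 nm FRET emission ratio; % is scaled to controls: 0 for no effect and ±100 for the full control effect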
Outline: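 ME-180 SIE-bla cells; overnight plating; cpd + IL-6 40 pM, 5 h, 37 C; LiveBLAzer 2.5 h RT; 460/530 nm emission ratio. Normalized to 300 pM IL-6 and 125 nM JAK inhibitor controls.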

[5] = biological target: Glucocorticoid receptor (Homo sapiens) (UniProt P04150); test: GR-EFC Redistribution (AID 451; calls by dose curve; also: potency is read from the fitted curve at half-maximal effect); conditions: CHO-K1 GR-EFC translocation, beta-gal luminescence, 2 h
Outline: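 Translocation of GR-ED fusion to nuclear EA restores b-gal, read by luminescence after 1 h room-temperature detection. Engineered CHO-K1 biosensor cells, 1,000/well, exposed 2 h at 37 C to titrations up to 46 uM final.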

[6] = biological target: 3',5'-cyclic-AMP phosphodiesterase 4B (Homo sapiens) (UniProt Q07343); test: qHTS Assay for Inhibitors of PDE-IV (AID 607; active = well fitted activation curve with a large enough effect in the main read-out, with a control signal flat, not every such curve was filed as active; also: % of control where 0% means no effect)
Outline: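 ACTOne HEK293 cells carry a modified cAMP-gated CNG channel and express endogenous PDE4; plated 1000 cells/well, compounds up to 22.9 uM final. Membrane-potential dye fluorescence (ex 535/em 590) was read; parental cells received 10 uM forskolin + 100 uM RO 20-1724.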

[7] = biological target: Cytochrome P450 3A4 (Homo sapiens) (UniProt P08684); test: qHTS Assay for Inhibitors and Substrates of Cytochrome P450 3A4 (AID 884; active = well fitted curve in the direction sought with a large enough effect; an effect the other way counts as inactive or inconclusive; also: % is scaled to controls: 0 for no effect and ±100 for the full control effect; nearly all actives have a fitted effect of over 50% in size)
Outline: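 20 nM human CYP3A4 with 25 uM Luciferin-PPXE (at KM) in 200 mM KPO4, preincubated 10 min with compound; NADPH regeneration started a 60 min RT reaction. Luciferin detected by luminescence, normalized to 57 uM ketoconazole as full inhibition.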

[8] = biological target: Cytochrome P450 3A4 (Homo sapiens) (UniProt P08684); test: qHTS Assay for Activators of Cytochrome P450 3A4 (AID 885; active = well fitted curve in the direction sought with a large enough effect; an effect the other way counts as inactive or inconclusive; also: nearly all actives have a fitted effect of over 65% in size; also: potency is read from the fitted curve at half-maximal effect)
Outline: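 20nM CYP3A4 + 25uM Luciferin-PPXE (=KM), 200mM KPO4; cpd 10 min RT; NADPH regen, 60 min RT; stop w/ detection buffer, 20 min; luminescence. Normalized to 57 uM ketoconazole.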

[9] = qHTS Assay for Lipid Storage Modulators (AID 1519; calls by dose curve); conditions: Drosophila S3 cells, BODIPY lipid droplet/cell ratio, laser cytometry, cells loaded with oleic acid; for activity change, negative = inhibition: at 57.5 µM (top of the series)
Outline: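 Cells seeded at 5,000 per well were treated with compounds over a concentration series and loaded with oleic acid (400 uM, as added). Lipid droplet fluorescence (488 nm excitation, 500-530 nm channel) was read by laser-scanning cytometry and normalized to 20 uM Triacsin C.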

[10] = Primary qHTS for small molecule stabilizers of the endoplasmic reticulum resident proteome: Secreted ER Calcium Modulated Protein (SERCaMP) assay (AID 1508630; active = well fitted curve in the direction sought with a large enough effect; an effect the other way counts as inactive or inconclusive; also: % is scaled to controls: 0 for no effect and ±100 for the full control effect)
Outline: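 GLuc-SERCaMP-expressing SH-SY5Y cells, pretreated 16 h with compound, are challenged with thapsigargin to empty ER calcium stores; after 4 h, coelenterazine is added directly to the medium and luminescence is imaged.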

[11] = system: HIV-1 nucleocapsid protein NCp7 (binding to TG oligonucleotide); test: HIV Nucleocapsid (AID 346; call rule not given here;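 also: potency is read from the fitted curve at half-maximal effect; potency is for inhibitors that block NC binding and lower polarization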); conditions: HIV-1 NC / fluorescein-TGTGTGTG probe, fluorescence polarization
Outline: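 Reagents dispensed (10 nM TG4xF, 100 nM HIV-1 NC), plates spun, compounds pin-transferred, then incubated 1 hr at room temperature before FP imaging. Buffer: Hepes pH 7.5, 250mM NaCl, 1uM ZnCl2, 100 uM TCEP, 5 mM 2-mercaptoethanol.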

[12] = biological target: Mitogen-activated protein kinase 10 (Mus musculus) (UniProt Q61831); test: JNK3 AlphaScreen Assay (AID 530)
Outline: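 Room-temperature AlphaScreen kinase assay; pre-activated HepG2 lysate as JNK3 source, biotin-GST-cJun(1-79) substrate, 10 uM ATP, compound 15 min preincubation.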

[13] = biological target: Lysosomal acid glucosylceramidase (Homo sapiens) (UniProt P04062); test: Glucocerebrosidase-p2 (AID 348; in the data active = potency below about 10 µM; also: potency is read from the fitted curve at half-maximal effect); conditions: purified GBA, blue fluorogenic substrate, 40 min
Outline: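 Compounds titrated from 0.6 nM upwards against 0.2 nM enzyme in pH 5.9 citric acid/KH2PO4, taurocholate, tween-20; blue fluorogenic substrate 80 uM, 40 min room temperature, stopped and read Ex 365/Em 440 for AC50.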

[14] = biological target: Cytochrome P450 2D6 (Homo sapiens) (UniProt P10635); test: qHTS Assay for Inhibitors and Substrates of Cytochrome P450 2D6 (AID 891; active = well fitted curve in the direction sought with a large enough effect; an effect the other way counts as inactive or inconclusive; also: potency is read from the fitted curve at half-maximal effect; nearly all actives have a fitted effect of over 60% in size)
Outline: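 Human CYP2D6 (5 nM) with 30 uM Luciferin-ME EGE (at Km) in 100 mM KPO4, compound preincubated 10 min, then NADPH regeneration system for 60 min at room temperature. Luciferin read by luminescence; normalized to 1.43 uM quinidine.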

[15] = measured here: cell count channel max response
[16] = measured here: lipid channel max response

3',5'-cyclic-AMP phosphodiesterase 4B (Homo sapiens), sequence (Q07343 whole entry, looked up): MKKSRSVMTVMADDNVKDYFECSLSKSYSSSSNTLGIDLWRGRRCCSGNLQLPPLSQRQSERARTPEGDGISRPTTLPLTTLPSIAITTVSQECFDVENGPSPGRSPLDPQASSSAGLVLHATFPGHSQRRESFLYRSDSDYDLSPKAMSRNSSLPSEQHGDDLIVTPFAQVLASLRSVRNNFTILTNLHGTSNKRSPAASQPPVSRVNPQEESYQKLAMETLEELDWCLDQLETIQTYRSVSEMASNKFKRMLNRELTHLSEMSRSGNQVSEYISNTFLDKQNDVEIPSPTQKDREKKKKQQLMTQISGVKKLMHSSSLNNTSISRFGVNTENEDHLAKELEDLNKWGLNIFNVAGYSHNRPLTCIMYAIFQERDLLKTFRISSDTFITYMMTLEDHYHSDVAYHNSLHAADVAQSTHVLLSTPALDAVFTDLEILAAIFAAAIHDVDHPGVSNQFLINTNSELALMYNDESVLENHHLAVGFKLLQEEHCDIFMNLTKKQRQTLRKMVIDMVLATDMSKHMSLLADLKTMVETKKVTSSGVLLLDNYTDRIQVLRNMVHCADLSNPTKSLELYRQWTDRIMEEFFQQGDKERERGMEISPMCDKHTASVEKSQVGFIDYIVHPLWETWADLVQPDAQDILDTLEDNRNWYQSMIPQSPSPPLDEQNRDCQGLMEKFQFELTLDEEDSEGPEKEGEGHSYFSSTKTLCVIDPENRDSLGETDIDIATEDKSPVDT
Lysosomal acid glucosylceramidase (Homo sapiens), sequence (P04062 whole entry, looked up): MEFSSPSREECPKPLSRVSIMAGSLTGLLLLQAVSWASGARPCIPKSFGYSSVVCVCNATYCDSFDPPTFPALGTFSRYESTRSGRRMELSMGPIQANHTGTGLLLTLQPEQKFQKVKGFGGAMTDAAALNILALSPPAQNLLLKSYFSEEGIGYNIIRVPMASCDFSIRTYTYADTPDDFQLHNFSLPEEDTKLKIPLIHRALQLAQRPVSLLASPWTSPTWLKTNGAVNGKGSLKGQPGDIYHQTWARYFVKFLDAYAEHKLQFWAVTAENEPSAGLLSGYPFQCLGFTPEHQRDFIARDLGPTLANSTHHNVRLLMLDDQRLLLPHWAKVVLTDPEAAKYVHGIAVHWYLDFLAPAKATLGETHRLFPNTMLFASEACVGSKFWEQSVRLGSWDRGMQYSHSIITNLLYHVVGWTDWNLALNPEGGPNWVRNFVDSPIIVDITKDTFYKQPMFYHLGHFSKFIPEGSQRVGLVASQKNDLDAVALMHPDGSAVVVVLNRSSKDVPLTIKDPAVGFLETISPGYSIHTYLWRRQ
Cytochrome P450 3A4 (Homo sapiens), sequence (P08684 whole entry, looked up): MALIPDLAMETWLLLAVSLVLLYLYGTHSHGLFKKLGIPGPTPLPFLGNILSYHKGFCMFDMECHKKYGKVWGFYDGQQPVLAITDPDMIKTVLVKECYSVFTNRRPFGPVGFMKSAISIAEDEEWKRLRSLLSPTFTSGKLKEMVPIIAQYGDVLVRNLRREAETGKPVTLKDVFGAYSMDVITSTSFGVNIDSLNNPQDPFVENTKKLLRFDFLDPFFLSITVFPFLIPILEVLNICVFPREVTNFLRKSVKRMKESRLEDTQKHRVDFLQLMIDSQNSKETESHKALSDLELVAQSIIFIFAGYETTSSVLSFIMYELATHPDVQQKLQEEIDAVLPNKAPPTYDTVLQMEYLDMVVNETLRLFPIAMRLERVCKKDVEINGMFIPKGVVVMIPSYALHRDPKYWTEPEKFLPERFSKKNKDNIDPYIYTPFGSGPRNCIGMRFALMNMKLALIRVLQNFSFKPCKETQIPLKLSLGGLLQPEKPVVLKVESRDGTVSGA
Glucocorticoid receptor (Homo sapiens), sequence (P04150 whole entry, looked up, the tested form may be a part): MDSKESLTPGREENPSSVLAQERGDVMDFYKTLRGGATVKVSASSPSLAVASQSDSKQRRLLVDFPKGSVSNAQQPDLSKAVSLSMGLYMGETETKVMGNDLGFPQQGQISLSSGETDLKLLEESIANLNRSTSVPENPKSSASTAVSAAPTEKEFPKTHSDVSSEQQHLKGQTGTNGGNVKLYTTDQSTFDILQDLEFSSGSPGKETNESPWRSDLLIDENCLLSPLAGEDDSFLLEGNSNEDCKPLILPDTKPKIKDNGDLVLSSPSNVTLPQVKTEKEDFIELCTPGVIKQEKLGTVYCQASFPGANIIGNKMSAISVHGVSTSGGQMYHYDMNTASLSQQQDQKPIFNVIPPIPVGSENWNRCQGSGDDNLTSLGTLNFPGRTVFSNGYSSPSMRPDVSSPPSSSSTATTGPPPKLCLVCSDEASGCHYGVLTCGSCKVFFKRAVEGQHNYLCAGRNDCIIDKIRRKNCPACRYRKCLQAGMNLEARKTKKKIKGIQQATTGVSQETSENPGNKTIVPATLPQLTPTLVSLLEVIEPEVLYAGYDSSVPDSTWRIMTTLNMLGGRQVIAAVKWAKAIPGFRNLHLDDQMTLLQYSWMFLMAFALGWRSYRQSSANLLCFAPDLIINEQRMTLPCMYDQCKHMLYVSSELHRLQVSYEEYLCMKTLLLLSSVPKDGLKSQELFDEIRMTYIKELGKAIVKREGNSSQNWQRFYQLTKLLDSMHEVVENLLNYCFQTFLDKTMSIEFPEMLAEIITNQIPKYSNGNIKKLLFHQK
Cytochrome P450 1A2 (Homo sapiens), sequence (P05177 whole entry, looked up): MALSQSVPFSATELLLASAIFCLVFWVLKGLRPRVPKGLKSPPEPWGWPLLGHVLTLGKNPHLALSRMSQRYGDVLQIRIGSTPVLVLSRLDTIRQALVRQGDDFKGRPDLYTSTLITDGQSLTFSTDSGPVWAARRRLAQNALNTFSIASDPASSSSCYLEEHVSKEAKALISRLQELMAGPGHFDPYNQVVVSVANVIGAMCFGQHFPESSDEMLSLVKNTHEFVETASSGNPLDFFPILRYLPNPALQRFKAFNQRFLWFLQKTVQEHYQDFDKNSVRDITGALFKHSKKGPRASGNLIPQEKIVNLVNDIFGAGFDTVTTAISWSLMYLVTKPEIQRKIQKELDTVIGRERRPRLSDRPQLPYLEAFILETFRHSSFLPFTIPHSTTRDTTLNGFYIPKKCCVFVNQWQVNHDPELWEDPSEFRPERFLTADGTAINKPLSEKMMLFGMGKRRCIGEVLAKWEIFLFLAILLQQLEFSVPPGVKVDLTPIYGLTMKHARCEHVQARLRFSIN
Cytochrome P450 2D6 (Homo sapiens), sequence (P10635 whole entry, looked up): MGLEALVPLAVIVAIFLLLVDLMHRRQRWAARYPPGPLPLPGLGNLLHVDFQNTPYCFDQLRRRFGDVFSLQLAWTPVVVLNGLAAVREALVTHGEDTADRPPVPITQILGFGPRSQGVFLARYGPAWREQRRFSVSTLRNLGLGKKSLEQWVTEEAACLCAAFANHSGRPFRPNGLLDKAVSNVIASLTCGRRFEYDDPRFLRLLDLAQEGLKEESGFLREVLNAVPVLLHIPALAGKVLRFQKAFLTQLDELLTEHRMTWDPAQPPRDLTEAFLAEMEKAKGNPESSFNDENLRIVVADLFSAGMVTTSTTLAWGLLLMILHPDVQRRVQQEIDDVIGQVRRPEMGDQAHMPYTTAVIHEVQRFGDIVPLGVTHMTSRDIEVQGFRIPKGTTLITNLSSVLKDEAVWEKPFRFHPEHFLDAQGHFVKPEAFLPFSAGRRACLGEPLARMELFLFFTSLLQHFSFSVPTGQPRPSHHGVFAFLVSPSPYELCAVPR

O=C(Nc1ccccc1)N1CC2(CCN(C(=O)Oc3ccccc3)CC2)C1
inactive: outcome [1] | activity change, negative = inhibition [3] 23.8% | outcome [4] | Potency [5] > 46 µM | Potency [6] | Potency [7] | activity change, negative = inhibition [9] 7.64% | outcome [10]
9.38%: max response [9, 15]
22.2%: max response [9, 16]
active: Potency [2] 20 µM | Potency [8] 15.8 µM

O=C(c1ccco1)N1CCC2(CC1)CN(Cc1ccncc1)C2
inactive: Potency [11] > 20 µM | outcome [1] | outcome [4] | Potency [5] > 46 µM | outcome [12] | outcome [10]

O=C(c1csnn1)N1CCC[C@@]2(CCN(Cc3ccncc3)C2)C1
21.7%: max response [9, 15]
inactive: Potency [13] > 11.4 µM | outcome [1] | activity change, negative = inhibition [3] -2.7% | outcome [4] | Potency [5] > 46 µM | outcome [12] | Potency [6] | activity change, negative = inhibition [9] 4.95% | outcome [10]
28.5%: max response [9, 16]

O=C(Oc1ccccc1)N1CCC[C@@]2(CCN(C(c3ccccc3)c3ccccc3)C2)C1
inactive: Potency [11] > 20 µM | Potency [13] > 11.4 µM | outcome [1] | activity change, negative = inhibition [3] -12.9% | outcome [4] | Potency [5] > 46 µM | outcome [12] | Potency [8] | outcome [10]
active: Potency [14] 5.01 µM

CS(=O)(=O)N1CCC2(CCCN(Cc3ccncc3)C2)CC1
25.1%: max response [9, 16]
15.9%: max response [9, 15]
inactive: outcome [1] | activity change, negative = inhibition [3] -20.7% | outcome [4] | Potency [5] > 46 µM | outcome [12] | Potency [6] | activity change, negative = inhibition [9] 6.09% | outcome [10]

COCC(=O)N1CCC2(CCCN(Cc3ccncc3)C2)CC1
inactive: outcome [1] | outcome [4] | Potency [5] > 46 µM | Potency [8] | activity change, negative = inhibition [9] 5.89% | outcome [10]
21.3%: max response [9, 16]
12.2%: max response [9, 15]

O=C(Oc1ccccc1)N1CCC2(CC1)CN(Cc1ccncc1)C2
inactive: Potency [11] > 20 µM | outcome [1] | outcome [4] | Potency [5] > 46 µM | outcome [12] | Potency [8] | outcome [10]
active: Potency [2] 10 µM

COc1ccccc1CN1CC[C@@]2(CCCN(C(=O)Oc3ccccc3)C2)C1
2.61%: max response [9, 15]
inactive: outcome [1] | outcome [4] | Potency [5] > 46 µM | outcome [12] | Potency [6] | Potency [8] | activity change, negative = inhibition [9] 7.75% | outcome [10]
13.6%: max response [9, 16]
active: Potency [2] 10 µM

CN1CC[C@@]2(CCCN(C(=O)Oc3ccccc3)C2)C1
22%: max response [9, 16]
inactive: Potency [13] > 11.4 µM | outcome [1] | Potency [2] | activity change, negative = inhibition [3] 0.664% | outcome [4] | Potency [5] > 46 µM | Potency [6] | Potency [8] | activity change, negative = inhibition [9] 2.41% | outcome [10]
16.8%: max response [9, 15]
